13 molecules from article PMC12864922, “TDP-43 directly inhibits mRNA accumulation in neurites through modulation of mRNA stability” can be followed below.

In all, about 9,900 sequences were measured (“r (bound/input frequency ratio)”: median about 0.7, highest 2% from about 6.5 on). For the sample, the highest values were picked, then their nearest neighbours and some sequences at random.

First the molecules themselves.
B1: ENSMUSG00000029636.74|Wasf3 (ssRNA)
RNA: GGGAGUUCUACAGUCCGACGAUCGCUUCGAUAUCCGCAUGCUACCCACGUCAGCUCUCUGCAAGAUCACUGGCUGUGUGUCUCAGUGAUGUCUUCCAACCAGUGGGUGAUACGUUUUCCUGUUUCUUCCCUUUGCAAAUUGAAUUCCAGGUAGAUAUGGUUGUAGAGGGGAAAGUUUAACAAAUCAGAAUGAAAUGUUUGUCUGUUUGCACACUGGGCCUGGUGGCCUCCAAGGAAAUGUGUACGAUCGUUUGCUUUCUCUAUCUUGGCGCUUGCAACCGAGAGCGGCCAUUUUUAUGAGGGGCUCUUGCGGUCGCACUAGUGUGGAAUUCUCGGGUGUCAAGG
B2: ENSMUSG00000004113.257|Cacna1b|213:217 (ssRNA)
RNA: GGGAGUUCUACAGUCCGACGAUCGCUUCGAUAUCCGCAUGCUAGAUGCUGAAGAGUGCAAAACGCUAGCAAAGAAGAGGCUGGGGUUAGAGGAAGAAGCCCGCACUGGCCGUGUUACAAGAAACUGGCAGGAAGGAAAUGGCCCUGGAACAGGCCAGGUGCCUAGAGCUAAGUCAGGCCCCUGGCUUAGCACUAGAAAAAAUAAAACCUCAUGGCUGCUUUGCAAAGGGAAAACCCAUGCUCAGGAAGGUGUUCACACACCACAGAUAGCUGGGAGGCCACGAGAGAAAGGUUGCACACAGACCUCUUGCGGUCGCACUAGUGUGGAAUUCUCGGGUGUCAAGG
B3: ENSMUSG00000028439.88|Fam219a (ssRNA)
RNA: GGGAGUUCUACAGUCCGACGAUCGCUUCGAUAUCCGCAUGCUAGGAAAGGGGUUUUGAGAAGAAAAGGAUCCAAGCAAUGGGGGCAGUUCUCACACCUCAGAGCCCCUCUCCCCAAACCCUGUGCCAGCCCAUAUACCUAUUUGUGUUUUCCCCUCAUCUCCAGAUGGGAAGCCUGGCAGCGCUGUCCAAAGGGAUACUGUCUCUCCAUUAGAUAACUCCUUCCACUGUCUCCCUCCCCCGCUUUCUUACUUUCUGAGGGUUGGGAAGGUAAGAUGGGCCUUAGAGAGAAGCCAGGUUUGGGGCUCUUGCGGUCGCACUAGUGUGGAAUUCUCGGGUGUCAAGG
B4: ENSMUSG00000031028.91|Tub (ssRNA)
RNA: GGGAGUUCUACAGUCCGACGAUCGCUUCGAUAUCCGCAUGCUACAAGCUGUAUGUAGAAAAAGCUCUGGUGGUCAGCAGAAAGCACUCCCACUUCAAAAGGGCCCAUUAGGCCCAAAGGGGGUUAGGAGUGGUAGGGAUAGGUGCGUGGCAGGUCCCUGCUAGGAUUGCAGGGGCCUGGCCAUGUGUAUUAGCUGGAGGCUUAGAAUGCUAGCUCAUUUGUUGCUACAGAUUUGCCCAGUGCUUGCACACGUAAGAACCCAGCUCUCAAGGCCAAAUAUCUGAGUGGAUGGGGAUGAUAGGAGCUCUUGCGGUCGCACUAGUGUGGAAUUCUCGGGUGUCAAGG
B5: ENSMUSG00000031028.31|Tub|122:126 (ssRNA)
RNA: GGGAGUUCUACAGUCCGACGAUCGCUUCGAUAUCCGCAUGCUACUGCCUGCCAAGACAGCCCUGCCUACCCUCUGUUCAUAGGCCCUCUAUGGGCUUUCUGGCCUUACCAACCAGAGACUGGCUGCUCUGCCUCUGCUGCUGAAGCAGGGGGGACAGCAAAUGGCAUACACAGGAGAAGAAUAUUUCUGUGCCCCAAGGUCAACACACAUGCCCAGUCCUGGGUCAGUCCCCUGCUGCAGUGGUGUUAUCACACCGGAAAGCCUCUUCACCUGGAGGUACAGAGGGAGAGGAAGCACAAGCCUCUCUUGCGGUCGCACUAGUGUGGAAUUCUCGGGUGUCAAGG
B6: ENSMUSG00000042529.154|Kcnj12 (ssRNA)
RNA: GGGAGUUCUACAGUCCGACGAUCGCUUCGAUAUCCGCAUGCUAAACACCAGAGUGGGUGCUUCUUAGAAAAGGACACUCAGGAAAUUAGUAUGGGGUCUGGGUCCCACAUCCCCAGGAAGUGGGUCAGCCCCACGUCCCCCGCUGGACUCACAGCUUGAGUUGUGCCUUAGAGACUCUGGUUGUCUGGCUUCCGUCAUUUCUGGUUUUCUCAGACUUGUUUAAUCUUUCCCUACUGCCCUAAGUCCACUCAUGAAGCUCCCCAGGCCCUUCUGAGAUUGCAGAGGCUGCUUGCUCAUAGCCAUCUCUUGCGGUCGCACUAGUGUGGAAUUCUCGGGUGUCAAGG
B7: ENSMUSG00000061578.1390|Ksr2|74:78;177:181 (ssRNA)
RNA: GGGAGUUCUACAGUCCGACGAUCGCUUCGAUAUCCGCAUGCUACUUUGUAAAUGAUUCUGUUGCCUUUUUCUAAACACAAAGUAUAUAUACCUAUAAAUGCUAUAUAUAUUAUAUAACACAAUAUACAUAAAGACUACUUCUUGUACAGCCCUCCACGGACCUCAGGCCCACUGUUUUCUCCAUGUCUGUCUGUACUGACUGUUGCAGAAUGAGCUGAUCAUACAUCUUGAUUCUCCAUUUUCCUUCUGGACCACAUGUCUCUUCCUUUUCCUUUUUAGAUCUGUCUUGCUCUCUGUCUCUCUCUCUUGCGGUCGCACUAGUGUGGAAUUCUCGGGUGUCAAGG
B8: ENSMUSG00000022095.44|Fam160b2 (ssRNA)
RNA: GGGAGUUCUACAGUCCGACGAUCGCUUCGAUAUCCGCAUGCUACUGGCUCCUAAGGCAGUGGUAUUCUUGGAGCCUUUUAGAGGAGCUAGAGGAUGGCCAGUGAGCGCCUAGAUGCUGCCCUGCAUGUGUUGCGUGACUAUCUCUGCUAUAUUGUGACCAGGGCCACAACAUGAGACAACUCCAGGGGCCAGGGAGAUGAACUGCUGUCUUUGAGGCUGGCUAAAAAAACAAUCCAGUCCAGAGAGAUGGGGAGGGGGGGAGCAAGAACCCUGUCUGUUACAUUAGGUAUCAUGGAAGCUGCUCUCUUGCGGUCGCACUAGUGUGGAAUUCUCGGGUGUCAAGG
B9: ENSMUSG00000029636.316|Wasf3 (ssRNA)
RNA: GGGAGUUCUACAGUCCGACGAUCGCUUCGAUAUCCGCAUGCUAUGGCAAAACUUUUUUUGGUAAGGUCCUUAUGCUCUCAGGGUGGAGGGAAGACAUUAAAGCUACGCAGCCAUUGUCAGGAUUUUUUCUACUGAUGUCACAUCAGAAUAUAACUAGUGGCUCCUUACUCACAAAUGUUCACGAGCUUCUCCGUUGUCACUUGUCCUGUAGUUUUGCCAACAAGUUAAUUUUAGUUUGAUUUUAUAGCUAGAGAGAAAGCUUUUGCCCGUUGCAUUCUGUAACCUUCAAAAGAAUGAGAAACGCUCUUGCGGUCGCACUAGUGUGGAAUUCUCGGGUGUCAAGG
B10: ENSMUSG00000061578.330|Ksr2|114:118 (ssRNA)
RNA: GGGAGUUCUACAGUCCGACGAUCGCUUCGAUAUCCGCAUGCUACUCCAAGGAAGCCAGGGGAGGGGGACUCCUCAGGAAGGAGUGACCAGUCACCUGCCUCCCAGGGUUCUGCCUUGCCCUUAAGCUAGGGUCCUUCAAGCAUCCACAGACUUAGACACACGUGGUAACAUGCUUGUAAUCCUGGCACUCUGGAGGCUGAGGCAGGAGGAUAACAAGUCUAGACUAUAUAUGAUUUCUGAGGGUCUGUUAGUGAAUAAGUACCUGGAUGACAUGGGACAAGUCCCAGCCUUCCCUGCUCCUGCCUCUUGCGGUCGCACUAGUGUGGAAUUCUCGGGUGUCAAGG
B11: ENSMUSG00000061578.809|Ksr2 (ssRNA)
RNA: GGGAGUUCUACAGUCCGACGAUCGCUUCGAUAUCCGCAUGCUACUUUGCCUCUACUAGAUGAUCUUGCAUCUGUCUUUGUGGGACUCUUUUUAUGAGGAACCAGUCCUGUUGAAUCGGGGUGCUCUGUAUUAGUUAUUUUUGUAACUUGUGAUUGUAACCAAAUGCCCGAUAGAAACAGCAUUCUGGCUCACAGUUUCAAAGGGCUCAGUCCAUAGCUGCCUGACUCUGUGUUUCUAGGCCUUUCUUGAGGCAAGUGUUCAUCAUGAUAGUGUGAGGGUGAGGAGGAGUUUCUUCAUGGCAAACUCUUGCGGUCGCACUAGUGUGGAAUUCUCGGGUGUCAAGG
B12: ENSMUSG00000034801.220|Sos2 (ssRNA)
RNA: GGGAGUUCUACAGUCCGACGAUCGCUUCGAUAUCCGCAUGCUAAUUUGACUAAUUUGUAAGUCUGGAACAAAAGUGUCUUAUGGCAUAAGAACCAACUGCCAUUGUCAAACCUAUUAACUGUCUUUAAUCUCGUGUUAACUGAAAUUUUUGAAAAGUUUUUCCAGAUUAGUAAUAUUUAAACAGAAAAUACUUUAAAAAGCUUUAUUAAAUUUUUUAAUCAGGAUAAAGCUUUGCCAUUUGGAUACUAUCAUUCAAAGUGAUCAAGGUAUGUAUGUUAUGCUGAUAGUGCAGUAGCAGCCAUUCUCUUGCGGUCGCACUAGUGUGGAAUUCUCGGGUGUCAAGG
B13: ENSMUSG00000031028.102|Tub (ssRNA)
RNA: GGGAGUUCUACAGUCCGACGAUCGCUUCGAUAUCCGCAUGCUAGGCCCAAAGGGGGUUAGGAGUGGUAGGGAUAGGUGCGUGGCAGGUCCCUGCUAGGAUUGCAGGGGCCUGGCCAUGUGUAUUAGCUGGAGGCUUAGAAUGCUAGCUCAUUUGUUGCUACAGAUUUGCCCAGUGCUUGCACACGUAAGAACCCAGCUCUCAAGGCCAAAUAUCUGAGUGGAUGGGGAUGAUAGGAGUCAUCCAGUAGACUCCCUACAUCAGGGCUCUCAGCAGCCCCAGCACAACACCUAUGACACACACACCUCUUGCGGUCGCACUAGUGUGGAAUUCUCGGGUGUCAAGG

For the test, the target named is TDP-43 (Homo sapiens, UniProt Q13148 1-414). In words: RNA Bind-n-Seq with designed 260-mer pool; 25 mM Tris-HCl, 150 mM KCl, 3 mM MgCl2, BSA (printed 500 mg/mL), 20 units/mL SUPERase IN; pH not stated; 500 nM RNA pool, 1 h, 4 C; TDP-43 5, 50, 500 nM; high values mean tight binding. The settings on record: protein: recombinant; tags: SBP (GST cleaved off with PreScission; pGEX-GST-SBP). Put shortly: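 For each oligo, R gives binding as its mapped-read-normalized abundance after pulldown divided by its abundance in input. Bead-captured SBP-tagged TDP-43 (5, 50 or 500 nM) was incubated with 500 nM of an in vitro-transcribed 260-nt 3′ UTR oligo pool for 1 h at 4 °C in 25 mM Tris-HCl, 150 mM KCl, 3 mM MgCl2, BSA and SUPERase IN on streptavidin beads. Washed, biotin-eluted RNA was reverse transcribed, PCR-amplified and sequenced.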
Sequence of TDP-43 (Q13148 whole entry): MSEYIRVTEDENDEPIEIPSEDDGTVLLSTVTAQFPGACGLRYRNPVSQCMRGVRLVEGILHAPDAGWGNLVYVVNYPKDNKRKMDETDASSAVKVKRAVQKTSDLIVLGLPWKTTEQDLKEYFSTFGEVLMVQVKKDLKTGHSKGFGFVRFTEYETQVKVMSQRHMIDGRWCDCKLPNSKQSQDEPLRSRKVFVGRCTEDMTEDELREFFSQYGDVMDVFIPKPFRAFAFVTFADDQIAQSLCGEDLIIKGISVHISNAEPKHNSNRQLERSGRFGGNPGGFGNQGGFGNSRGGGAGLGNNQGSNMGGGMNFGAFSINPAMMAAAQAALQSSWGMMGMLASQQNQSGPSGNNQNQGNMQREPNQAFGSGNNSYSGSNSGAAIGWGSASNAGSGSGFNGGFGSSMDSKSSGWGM
On to B1, for which the binding signal was 2.22 R (bound/input frequency ratio).

Take B2: the binding signal is 0.718 R (bound/input frequency ratio).

In the case of B3, the binding signal was 0.765 R (bound/input frequency ratio).

B4: the binding signal is 5.97 R (bound/input frequency ratio).

With B5, the binding signal was 0.475 R (bound/input frequency ratio).

For B6, the binding signal was 0.462 R (bound/input frequency ratio).

For B7, the binding signal was 0.257 R (bound/input frequency ratio).

For the molecule B8, the binding signal is 1.48 R (bound/input frequency ratio).

Take B9: the binding signal is 0.157 R (bound/input frequency ratio).

On to B10, for which the binding signal is 1.65 R (bound/input frequency ratio).

On to B11, for which the binding signal was 0.455 R (bound/input frequency ratio).

As for B12, the binding signal is 0.0389 R (bound/input frequency ratio).

In the case of B13, the binding signal is 1.03 R (bound/input frequency ratio).
